# Laboratory results reported in PubChem BioAssay (NCATS).
# Records with an inconclusive call do not appear. Where a call stands in place of a potency, no number is given. Active and inactive are the calls of the source. Unless noted, calls come from the whole dose curve; as a rule, active = well fitted curve in the direction sought with a large enough effect; inconclusive = small, poorly fitted or top-dose-only effect, or another doubt; inactive = no such curve, though single readings can be large; an effect the other way counts as inactive or inconclusive.
# Key:
# [1] = Cell Viability - NIH 3T3 (AID 541); conditions: NIH 3T3 cell viability, qHTS; activity change, negative = cytotoxicity: at 92.2 µM (top of the series);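 note: cells exposed to compound for 40 hours; nearly all actives have a fitted effect of over 25% in size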
# Outline: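 qHTS format; 40 hr compound exposure, 37 °C; CellTiter-Glo luminescence (cellular ATP) read-out after 20 min at RT. Decrease in ATP = cytotoxicity; AC50 from standard Hill fit.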
# [2] = Cellular Toxicity (caspase-3) HepG2 (AID 654);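 note: cells exposed to compound for 16 hours before reading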
# Outline: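 Luminescent Caspase-Glo 3/7 readout after 16 hr compound exposure of human hepatocellular carcinoma HepG2 cells at 37 °C; qHTS concentration-response, normalized DMSO = 0%, 100 uM tamoxifen = 100%; AC50 by standard Hill equation.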
# [3] = target: Cytochrome P450 3A4 (Homo sapiens) (UniProt P08684); assay: qHTS Assay for Inhibitors and Substrates of Cytochrome P450 3A4 (AID 884); note: nearly all actives have a fitted effect of over 50% in size; note: potency is the fitted concentration of half-maximal effect
# Sequence of Cytochrome P450 3A4 (Homo sapiens) (P08684 whole entry, looked up): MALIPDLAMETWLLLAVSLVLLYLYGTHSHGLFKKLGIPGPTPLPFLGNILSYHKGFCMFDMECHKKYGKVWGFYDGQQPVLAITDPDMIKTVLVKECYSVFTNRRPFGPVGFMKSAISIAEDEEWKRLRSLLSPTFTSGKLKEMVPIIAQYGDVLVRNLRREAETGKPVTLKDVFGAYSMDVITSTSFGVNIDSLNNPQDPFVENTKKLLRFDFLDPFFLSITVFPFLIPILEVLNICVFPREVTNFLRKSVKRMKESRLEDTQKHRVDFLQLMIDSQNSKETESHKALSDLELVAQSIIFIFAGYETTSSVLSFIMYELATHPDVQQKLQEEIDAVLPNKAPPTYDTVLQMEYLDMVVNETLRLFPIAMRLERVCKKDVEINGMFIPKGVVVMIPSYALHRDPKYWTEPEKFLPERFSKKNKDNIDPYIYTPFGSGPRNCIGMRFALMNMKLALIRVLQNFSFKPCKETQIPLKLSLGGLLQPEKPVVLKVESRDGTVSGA
# Outline: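 Luminescent readout of luciferin produced by CYP3A4 (20 nM) dealkylation of Luciferin-PPXE, 25 uM (its KM). NADPH-driven reaction ran 60 min at RT after 10 min compound preincubation; data scaled to 57 uM ketoconazole as 100% inhibition.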
# [4] = MultiTox-Fluor Cytotoxicity Assay - LYMP1-003 - Live Cells (AID 962);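 note: cells exposed to compound for 16 hours at 37 °C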; note: potency is the fitted concentration of half-maximal effect
# Outline: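 Readout: live-cell fluorescence (Ex/Em=405/510) from GF-AFC cleavage after 60 min MultiTox-Fluor reagent at room temperature. Lymphoblastoid LYMP1-003 cells, 16 hr compound treatment, 37 C. Concentration-response fitted to standard Hill equation for AC50.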
# [5] = Cell Viability - LYMP2-015 (AID 971);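 note: cells exposed to compound for 24 h; nearly all actives have a fitted effect of over 55% in size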; note: potency is the fitted concentration of half-maximal effect
# Outline: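 qHTS cytotoxicity: 2500 cells/well, 5 hr 37 C, compound 24 hr 37 C, CellTiter-Glo 30 min RT, luminescence. Loss of ATP = toxicity; AC50 via standard Hill fit.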
# [6] = target: Peroxisome proliferator-activated receptor gamma (Homo sapiens) (UniProt P37231); assay: qHTS assay for small molecule agonists of peroxisome proliferator-activated receptor gamma signaling (AID 588536; active = well fitted curve in the direction sought with a large enough effect in the signal ratio, with a control signal flat, not every such curve was filed as active; the % refers to the signal ratio)
# Sequence of Peroxisome proliferator-activated receptor gamma (Homo sapiens) (P37231 whole entry, looked up): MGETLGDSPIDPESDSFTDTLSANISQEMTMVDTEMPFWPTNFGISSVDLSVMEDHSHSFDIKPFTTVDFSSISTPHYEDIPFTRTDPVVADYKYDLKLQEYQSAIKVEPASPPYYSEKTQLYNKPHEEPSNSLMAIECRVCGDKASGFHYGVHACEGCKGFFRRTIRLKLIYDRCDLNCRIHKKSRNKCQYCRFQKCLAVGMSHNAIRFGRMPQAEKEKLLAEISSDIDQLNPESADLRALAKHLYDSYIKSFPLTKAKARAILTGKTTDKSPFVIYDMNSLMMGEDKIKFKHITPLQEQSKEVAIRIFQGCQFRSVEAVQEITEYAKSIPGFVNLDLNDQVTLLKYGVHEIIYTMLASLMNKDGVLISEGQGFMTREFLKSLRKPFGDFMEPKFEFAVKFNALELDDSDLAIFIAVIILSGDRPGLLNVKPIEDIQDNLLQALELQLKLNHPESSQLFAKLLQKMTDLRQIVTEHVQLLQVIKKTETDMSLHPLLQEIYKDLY
# Outline: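 Using GeneBLAzer HEK293 cells, response was quantified by CCF4 fluorescence and normalized between basal DMSO (0%) and rosiglitazone 2 uM (100%); curves yielded half-maximal stimulation concentration and efficacy.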
# [7] = qHTS assay for small molecule agonists of the antioxidant response element (ARE) signaling pathway (AID 651741; active = well fitted activation curve with a large enough effect in the signal ratio; the % refers to the signal ratio; note: potency is the fitted concentration of half-maximal effect)
# Outline: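 Agonist activity is measured as ARE-driven beta-lactamase expression in a stable HepG2 reporter line, using 16 h compound treatment at 37 C and a FRET substrate fluorescence readout after 2 h.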
# [8] = qHTS assay for small molecule activators of the nuclear factor-kappa B (NF-kB) signaling pathway (AID 651749; active = well fitted activation curve with a large enough effect in the signal ratio; the % refers to the signal ratio); conditions: NF-kB-bla ME-180 cells, beta-lactamase FRET ratio, 16 h; stronger effect = higher value
# Outline: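 FRET-based beta-lactamase detection in ME-180 cells reports NF-kB response-element-driven transcription following overnight (16 hr) compound treatment.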
# [9] = target: Nuclear receptor ROR-gamma (Homo sapiens) (UniProt P51449); assay: qHTS assay for small molecule antagonists of the retinoid-related orphan receptor gamma (ROR-gamma) signaling pathway (AID 651802); note: nearly all actives have a fitted effect of over 60% in size; note: potency is the fitted concentration of half-maximal effect
# Sequence of Nuclear receptor ROR-gamma (Homo sapiens) (P51449 whole entry, looked up): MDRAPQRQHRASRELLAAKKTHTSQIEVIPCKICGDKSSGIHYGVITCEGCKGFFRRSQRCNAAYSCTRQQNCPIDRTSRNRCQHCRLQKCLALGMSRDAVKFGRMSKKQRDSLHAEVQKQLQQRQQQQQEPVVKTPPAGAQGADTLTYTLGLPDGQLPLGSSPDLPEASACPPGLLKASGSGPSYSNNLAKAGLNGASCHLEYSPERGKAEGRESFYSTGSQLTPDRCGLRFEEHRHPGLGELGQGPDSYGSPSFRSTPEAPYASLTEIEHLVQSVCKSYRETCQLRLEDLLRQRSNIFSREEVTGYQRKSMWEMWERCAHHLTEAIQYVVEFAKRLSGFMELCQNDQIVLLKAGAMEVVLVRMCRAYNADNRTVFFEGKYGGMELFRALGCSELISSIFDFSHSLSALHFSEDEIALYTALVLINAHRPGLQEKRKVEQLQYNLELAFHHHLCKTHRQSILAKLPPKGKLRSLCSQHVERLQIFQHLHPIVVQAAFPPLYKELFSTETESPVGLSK
# Outline: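 Luciferase read-out: ONE-Glo luminescence after 30 min at room temperature, following 16hr doxycycline induction at 37C, 5% CO2 of CHO cells with TET-inducible ROR and RORE-LUC reporter; decreased luminescence = reduced reporter activity.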
# [10] = qHTS assay for small molecule agonists of the antioxidant response element (ARE) signaling pathway measured by Nrf2-dependant transcriptional activity - cell viability counter screen (AID 720653; active = well fitted curve in the direction sought with a large enough effect in the repeat runs; an effect the other way counts as inactive or inconclusive); conditions: ARE-bla HepG2 viability, CellTiter-Glo ATP luminescence, 16 h; max response: stronger effect = lower value
# Outline: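 Cytotoxicity counter screen: intracellular ATP quantified by CellTiter-Glo luminescence in the same ARE-bla HepG2 plates, after 16 h compound exposure and a 2 h beta-lactamase substrate step.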
# [11] = Cellular Toxicity (caspase-3) Hek293 (AID 664); conditions: HEK293 caspase-3 activation, DMSO = 0%, 100 µM tamoxifen = 100%; at 92.2 µM (top of the series);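 note: cells exposed to compound for 16 h at 37 °C before readout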
# Outline: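 Luminescent Caspase-Glo 3/7 readout (aminoluciferin release) in HEK293 cells after 16 h compound treatment, 37 °C. Normalization: DMSO = basal, 100 uM tamoxifen = 100% stimulation. Concentration-response fitted with standard Hill equation for AC50.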
# [12] = qHTS assay for cell viability of HEK293 cells (AID 743288); conditions: ATP luminescence (CellTiter-Glo), 18 h; max response: stronger effect = lower value; note: nearly all actives have a fitted effect of over 50% in size; note: potency is the fitted concentration of half-maximal effect
# Outline: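 Quantitative high-throughput screen: compounds were pinned onto parental HEK293 cells (2,000 per well) after a minimum 5 h settling at 37 C, incubated 18 h at 37 C, and intracellular ATP measured by luciferase luminescence.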
# [13] = Cell Viability - MRC5 (AID 434; calls by dose curve;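 note: potency is the fitted concentration of half-maximal effect; cells exposed to compound for 40 hours at 37 °C; potency reflects cytotoxicity seen as loss of intracellular ATP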); conditions: MRC5 lung fibroblast viability, qHTS
# Outline: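 AC50 values come from Hill-equation fits of intracellular ATP loss, measured by CellTiter-Glo luminescence. Normal lung fibroblasts (MRC5) had 40 hr compound treatment at 37 C, normalized between DMSO and 100 uM tamoxifen.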
# [14] = Cellular Toxicity (caspase-3) BJ (AID 658); conditions: Potency: caspase-3 activation;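 note: cells exposed to compound for 16 hours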
# Outline: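 Caspase-Glo 3/7 luminescence, read 1 hr after reagent at room temperature, in normal BJ fibroblasts exposed 16 hours at 37 °C. AC50 values from Hill-equation concentration-response, scaled between DMSO basal and 10 uM staurosporine as 100%.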
# [15] = target: Estrogen receptor (Homo sapiens) (UniProt P03372); assay: qHTS assay for small molecule antagonists of estrogen receptor alpha signaling (AID 588513; active = well fitted curve in the direction sought with a large enough effect in the signal ratio, with a control signal flat, not every such curve was filed as active; the % refers to the signal ratio)
# Sequence of Estrogen receptor (Homo sapiens) (P03372 whole entry, looked up): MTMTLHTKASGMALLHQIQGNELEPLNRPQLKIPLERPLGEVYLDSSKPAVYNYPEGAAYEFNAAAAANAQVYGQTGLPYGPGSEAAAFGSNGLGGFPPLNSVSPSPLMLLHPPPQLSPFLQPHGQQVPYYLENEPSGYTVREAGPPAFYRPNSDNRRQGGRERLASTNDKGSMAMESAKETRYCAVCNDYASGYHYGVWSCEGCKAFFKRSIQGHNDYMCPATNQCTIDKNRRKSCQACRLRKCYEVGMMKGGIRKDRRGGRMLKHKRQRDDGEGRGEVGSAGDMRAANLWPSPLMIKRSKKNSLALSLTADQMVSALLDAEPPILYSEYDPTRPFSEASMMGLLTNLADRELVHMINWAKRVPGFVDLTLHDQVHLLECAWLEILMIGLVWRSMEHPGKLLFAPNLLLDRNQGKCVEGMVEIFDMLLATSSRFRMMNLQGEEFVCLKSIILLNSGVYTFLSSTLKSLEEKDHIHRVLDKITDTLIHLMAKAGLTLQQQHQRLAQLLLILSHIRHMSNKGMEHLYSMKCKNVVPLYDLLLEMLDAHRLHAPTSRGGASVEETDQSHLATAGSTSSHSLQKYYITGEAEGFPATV
# Outline: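 Cells were plated at 5000/well and incubated 4 h at 37 C. Compounds were added as 1:2 dilution series, duplicates. 17-beta-estradiol (0.5nM final) was added for 18 h before CCF4 detection.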
# [16] = qHTS assay for small molecule antagonists of peroxisome proliferator-activated receptor delta signaling (AID 588535; active = well fitted inhibition curve with a large enough effect in the signal ratio, with a control signal flat, not every such curve was filed as active; the % refers to the signal ratio;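 for max response: cells co-treated with a PPAR-delta agonist as stimulator during compound exposure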); conditions: HEK293T PPARd-UAS-bla, beta-lactamase FRET ratio, 18 h; 460 nm channel
# Outline: (§1)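 Antagonist-mode qHTS using GeneBLAzer PPAR-delta-UAS-bla HEK293T cells; compound exposure 18 hrs at 37 C over a titration. Ratiometric CCF4 fluorescence at 460/530 nm; concentration-response points fitted to the Hill equation.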
# [17] = target: Peroxisome proliferator-activated receptor delta (Homo sapiens) (UniProt Q03181); assay: as above
# Sequence of Peroxisome proliferator-activated receptor delta (Homo sapiens) (Q03181 whole entry, looked up): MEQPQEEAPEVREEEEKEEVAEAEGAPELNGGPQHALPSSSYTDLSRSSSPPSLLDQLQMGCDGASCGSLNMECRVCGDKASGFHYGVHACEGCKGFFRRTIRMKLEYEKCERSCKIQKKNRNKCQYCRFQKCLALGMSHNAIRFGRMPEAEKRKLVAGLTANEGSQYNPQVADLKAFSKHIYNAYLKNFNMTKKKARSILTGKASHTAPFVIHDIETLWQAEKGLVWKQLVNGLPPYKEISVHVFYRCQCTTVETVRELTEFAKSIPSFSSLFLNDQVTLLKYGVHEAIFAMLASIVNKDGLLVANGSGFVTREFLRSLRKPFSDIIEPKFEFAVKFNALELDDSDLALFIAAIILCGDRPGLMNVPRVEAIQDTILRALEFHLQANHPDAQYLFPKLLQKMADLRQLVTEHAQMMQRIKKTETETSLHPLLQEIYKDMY
# Outline: as §1
# [18] = qHTS assay for small molecule antagonists of the retinoid-related orphan receptor gamma (ROR-gamma) signaling pathway - cell viability counter screen (AID 720652; active = well fitted curve in the direction sought with a large enough effect in the repeat runs; an effect the other way counts as inactive or inconclusive;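 note: CHO reporter cells with doxycycline-induced ROR-gamma expression; compound exposure lasted 16 hr before ATP read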)
# Outline: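 CHO RORE-LUC/TET-ROR line, 1,000 cells/well, 37 C 5% CO2 5 hr; cpd or DMSO + doxycycline induction, 16 hr. CellTiter-Glo, 30 min RT, luminescence = ATP content.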
# [19] = qHTS assay for small molecule activators of the human pregnane X receptor (PXR) signaling pathway (AID 720659; call rule not given here)
# [20] = Cellular Toxicity (caspase-3) H-4-II-E (AID 663); conditions: Potency: caspase-3 activation;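 note: cells exposed to compound for 16 hr before readout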
# Outline: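 Caspase 3/7 activation measured by luminescent aminoluciferin substrate cleavage after 16 hr compound treatment of H-4-II-E cells in complete medium. Increase normalized between DMSO (basal) and 100 uM tamoxifen (100%); Hill-equation AC50 from concentration-response.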
compound,measurement,setting,value
CC/C=C/C/C=C/C/C=C/CCCCCCCC(=O)OCC,"activity change, negative = cytotoxicity",[1],-19.6% (inactive)
same,Potency,[2],inactive
same,Potency,[3],10 µM (active)
same,Potency,[4],inactive
same,Potency,[5],39.8 µM (active)
same,outcome,[6],inactive
same,Potency,[7],59.6 µM (active)
same,activation,[8],-1.38% (inactive)
same,Potency,[9],inactive
same,max response,[10],-18.4% (inactive)
C=C1CC[C@H](O)C/C1=C/C=C1\CCC[C@]2(C)[C@@H]([C@H](C)CCCC(C)C)CC[C@@H]12,Potency,[2],inactive
same,caspase-3 activation,[11],173% (active)
same,Potency,[4],50.1 µM (active)
same,Potency,[5],39.8 µM (active)
same,activation,[8],1.86% (inactive)
same,max response,[10],-9.05% (inactive)
same,Potency,[12],44.7 µM (active)
Cc1cc(-c2ccc(N=Nc3cc(S(=O)(=O)O)c4ccccc4c3N)c(C)c2)ccc1N=Nc1cc(S(=O)(=O)O)c2ccccc2c1N,Potency,[13],> 92 µM (inactive)
same,Potency,[2],inactive
same,Potency,[14],inactive
same,caspase-3 activation,[11],-4.55% (inactive)
same,outcome,[15],inactive
same,max response,[16],-39.2%
same,outcome,[17],inactive
same,Potency,[9],inactive
same,Potency,[18],inactive
same,max response,[10],-27.3% (inactive)
same,outcome,[19],inactive
O=C=Nc1ccc(Cl)c(Cl)c1,"activity change, negative = cytotoxicity",[1],-122% (active)
same,Potency,[14],inactive
same,Potency,[20],inactive
same,Potency,[3],inactive
same,Potency,[4],inactive
same,outcome,[15],inactive
same,Potency,[7],75 µM (active)
same,activation,[8],7.4% (inactive)
same,Potency,[9],33.5 µM (active)
same,max response,[10],-6.45% (inactive)
same,outcome,[19],inactive
CC1=C(/C=C/C(C)=C/C=C/C(C)=C/C=O)C(C)(C)CCC1,Potency,[13],33.4 µM (active)
same,Potency,[14],inactive
same,Potency,[5],39.8 µM (active)
same,Potency,[7],29.8 µM (active)
same,activation,[8],-2.37% (inactive)
same,max response,[10],2.27% (inactive)
C1CCCNCC1,"activity change, negative = cytotoxicity",[1],-12.5% (inactive)
same,Potency,[20],inactive
same,caspase-3 activation,[11],2.08% (inactive)
same,Potency,[3],inactive
same,Potency,[4],inactive
same,Potency,[5],inactive
same,outcome,[15],inactive
same,max response,[16],-36.7%
same,outcome,[17],inactive
same,outcome,[6],inactive
same,Potency,[7],inactive
same,Potency,[9],inactive
same,Potency,[18],inactive
same,max response,[10],-5.98% (inactive)
same,max response,[12],-3.87% (inactive)
same,outcome,[19],inactive
Oc1cc2c(cc1O)[C@H]1c3ccc(O)c(O)c3OC[C@@]1(O)C2,Potency,[13],> 92 µM (inactive)
same,"activity change, negative = cytotoxicity",[1],-89.3% (active)
same,Potency,[14],inactive
same,Potency,[20],inactive
same,Potency,[5],25.1 µM (active)
same,outcome,[15],inactive
same,outcome,[6],inactive
same,Potency,[7],66.8 µM (active)
same,activation,[8],-1.98% (inactive)
same,Potency,[9],11.9 µM (active)
same,Potency,[18],inactive
same,outcome,[19],inactive
CN(C)c1ccc(C(=N)c2ccc(N(C)C)cc2)cc1,Potency,[2],inactive
same,Potency,[14],inactive
same,caspase-3 activation,[11],7.49% (inactive)
same,outcome,[15],inactive
same,activation,[8],3.33% (inactive)
same,Potency,[9],5.31 µM (active)
O=C(O)c1cc(N=Nc2ccc([N+](=O)[O-])cc2)ccc1O,"activity change, negative = cytotoxicity",[1],-24.1% (inactive)
same,Potency,[14],inactive
same,caspase-3 activation,[11],-10.9% (inactive)
same,Potency,[3],inactive
same,Potency,[4],inactive
same,Potency,[5],inactive
same,outcome,[15],inactive
same,activation,[8],-2.01% (inactive)
same,Potency,[9],inactive
same,Potency,[18],inactive
same,max response,[10],-5.1% (inactive)
same,max response,[12],6.02% (inactive)
COc1ccccc1-c1nc(NCc2ccccc2)c2ccccc2n1,Potency,[3],3.98 µM (active)
COc1ccc2cc1Oc1ccc(cc1)C[C@H]1c3cc(c(OC)cc3CCN1C)Oc1c(OC)c(OC)cc3c1[C@@H](C2)N(C)CC3,Potency,[3],inactive
CNc1ncncc1-c1ccc(C(=O)N(C)C)cc1,Potency,[3],5.01 µM (active)
